# Source: ChEMBL document CHEMBL3988442, “University of Dundee, Small-Polar-MMV Screening Library” (2021)
# The campaign covered roughly 66,000 compounds. About 960 (1.5%) showed an effect of 50% or more. The list comes from a sample in which strong results are over-represented; it also holds similar structures and randomly drawn compounds.
# System: Trypanosoma brucei
# Assay: Trypanosoma brucei 72 hour study
# Type: functional, organism-based
# Parameters: scale not given: in the data most compounds retested in dose-response had high values
Structure (SMILES),"Percent Effect (30.3 µM, […]) [%]","Percent Effect (30 µM, 30.03 µM) [%]"
COc1ccc(CN2CCC3(CCCN(c4ncc(F)cn4)C3)C2)cc1.O=C(O)C(F)(F)F (stereo not drawn),–,46.33
Cc1ccccc1-c1cc(NC(=O)NC2CCC(O)CC2)n(CCO)n1 (stereo not drawn),-152.8,–
Cc1nn(C)c2ncnc(N3CCC(O)(CN4CCCC4)CC3)c12,–,57.4
Cc1ccc(N2CCC(c3cc(Cc4ccccc4)n[nH]3)CC2)nn1,-45.15,–
Cc1nc(C)c(C(=O)N2CCc3nc4c(C)csc4c(=O)n3CC2)s1.Cl,-52.81,–
CN(C)c1ncc2c(O)nc(C3CCNCC3)cc2n1.Cl,-29.5,–
CCO[C@H]1CO[C@@]2(CCCN(S(=O)(=O)c3cccnc3)C2)C1.O=C(O)C(F)(F)F,–,23.98
CCN(Cc1ccco1)C(=O)c1cc(OC)c2c(c1)OCCO2,–,34.74
Cc1cc(-c2cnc(NCc3cccnc3)nc2C(C)C)on1,–,23.42
O=C(NCCN1CCCC1)c1cc2c(s1)CCN2C(=O)c1ccccc1,-8.761,–
c1ccc(-c2nc3c(c(NCc4nnc5n4CCC5)n2)CCNC3)cc1,7.408,–
CCCNC(=O)C1CCN(CC(O)c2ccc(C(F)(F)F)cc2)CC1 (stereo not drawn),11.33,–
COCCN1CCC(CNC(=O)Nc2ccc(SC(F)(F)F)cc2)C1 (stereo not drawn),90.18,–
Cc1ccc(CN(CCCn2ccnc2)Cc2[nH]cnc2C)s1.O=C(O)CC(O)(CC(=O)O)C(=O)O,19.63,–
Cn1cc(CCC(=O)N2C[C@H]3CC[C@@H]2CN(Cc2cccnc2)C3)cn1,–,-23.98
CNCC(=O)N1CCCC1c1cncc(Oc2ccc(F)cc2)n1.Cl (stereo not drawn),-5.938,–
COCCN1CCn2c(CN(C)C(C)C)cnc2C1.O=C(O)C(F)(F)F.O=C(O)C(F)(F)F,0.5782,–
CNC(=O)COC1COC2(CCN(Cc3cccnc3OC)CC2)C1.O=C(O)C(F)(F)F (stereo not drawn),-30.72,–
CCOC(=O)[C@]12CCCN(Cc3ccco3)C[C@H]1CN(S(C)(=O)=O)C2.O=C(O)C(F)(F)F,4.884,–
CCN1CCC2(CC1)CC(NCc1cccc(C)n1)c1ccccc1O2.O=C(O)C(F)(F)F.O=C(O)C(F)(F)F.O=C(O)C(F)(F)F (stereo not drawn),–,-8.099

Structure (SMILES),"Percent Effect (30.3 µM, […]) [%]","Percent Effect (30 µM, 30.03 µM) [%]"
NC(=O)C1CN(C(=O)Nc2cc(Cl)cc(Cl)c2)CCO1 (stereo not drawn),–,103.3
CCn1cnnc1CN(C)Cc1nc(-c2cc(OC)ccc2F)oc1C,–,-24.61
CCn1cc(Cl)c(C(=O)NCCOC)n1,-26.01,–
Cc1ccc(CN2CCC3(CC2)C(=O)N(CC(C)C)CCN3C)s1.O=C(O)C(F)(F)F.O=C(O)C(F)(F)F,-75.61,–
CCC(C)N(Cc1ccsc1)C(=O)c1ccc2[nH]nnc2c1 (stereo not drawn),–,2.149
NC1(C(=O)NCC2CCCN(Cc3ccccc3F)C2)CCCC1 (stereo not drawn),–,-11
CCCNCc1cc2c(C)cc(C)cc2n2c(=O)n(C)nc12,24.54,–
O=C(O)C(F)(F)F.c1ccc2c(c1)N(CC1CCOC1)CC21CCN(c2cnccn2)CC1 (stereo not drawn),99.95,–
CCNC(=O)NC[C@H]1COCc2nc3cc(OC)ccc3n21,–,86.68
CS(=O)(=O)N1CCC2(CC1)CN(CC1CCOC1)c1ccccc12.O=C(O)C(F)(F)F (stereo not drawn),18.78,–
COc1ccc(OCCc2cc(C3CNCCO3)nn2C)cc1 (stereo not drawn),1.828,–
CN1CCN([C@@H]2CCN(CC3=Cc4cc(Cl)ccc4OC3)C[C@H]2O)CC1,22.23,–
CCn1ncc2c1C(COCC1CC1)CN(C(=O)c1ccncn1)C2.O=C(O)C(F)(F)F (stereo not drawn),–,-0.6882
Cl.Fc1cccc(F)c1Cn1c(C2CCCNC2)cc2cccnc21 (stereo not drawn),11.23,–
CCOc1ncccc1CNC(=O)Nc1ccc(N(C)C)nc1,-10.18,–
c1nc(N2CCCC(Cn3cncn3)C2)c2sccc2n1 (stereo not drawn),1.361,–
CCOCC(=O)N1C[C@@H]2COC[C@]2(c2nc(C)no2)C1,-76.29,–
NC[C@H]1CC[C@H](C(NC(=O)CC2CCCC2)c2ccccn2)CC1 (stereo partly drawn),-41.17,–
Cc1ccc(-c2nc(CN3C[C@@H](C)NC[C@@H]3C)c(C)o2)s1,11.25,–
CC(C)c1n[nH]c(C2CN(C(=O)CCn3ccccc3=O)CCO2)n1 (stereo not drawn),–,52.13

Structure (SMILES),"Percent Effect (30.3 µM, […]) [%]","Percent Effect (30 µM, 30.03 µM) [%]"
Cc1nc(CN2CC[C@H](OCC3CC3)[C@@H]2Cc2cccnc2)cs1.O=C(O)C(F)(F)F.O=C(O)C(F)(F)F,-53.44,–
CC1=N[C@@]2(CC[C@@H]3CN(Cc4ccccc4C)C[C@@H]32)C(=O)N1CC1CC1.O=C(O)C(F)(F)F,-63.56,–
Cc1ccc2c(n1)N(CCN(C)C)CCN(C(=O)c1ccc[nH]1)C2.O=C(O)C(F)(F)F.O=C(O)C(F)(F)F,–,4.99
CC(C)Nc1ccnc(N2Cc3cnc(C(C)(C)C)nc3C2)n1,–,-43.35
Cc1ccc(C)c(-n2cc(CN3CCOCC3)c(-c3ccccc3)n2)c1,5.174,–
COCC(=O)NC[C@]12COC[C@H]1CN(Cc1ccc3c(c1)OCO3)C2.O=C(O)C(F)(F)F,5.113,–
O=C(CCn1cccc1)N1CCc2[nH]nc(COc3ccccc3)c2C1,–,-16.91
Cc1cccc(CNC(=O)CNc2cc(CO)ccc2Cl)c1,–,50.69
Cc1ccc(C)c(CN(CC(N)=O)C(C)C)c1,–,-11.18
CN(C)CCCNC(=O)c1cnc(Cc2ccc(F)cc2)s1,–,52.82
O=C(c1ccc[nH]1)N1CCCC(c2cc(C(F)(F)F)[nH]n2)C1 (stereo not drawn),–,38.21
Cc1nc(-c2ccccc2)cc(C2CCNCC2)n1.Cl,-24.18,–
Cc1cc(=O)[nH]c(-n2nc(C3CC3)cc2N)n1,–,-21.61
COCCNc1cc(C2CCCNC2)ccn1.Cl (stereo not drawn),9.179,–
COc1ccc(CN2CCOCC3(CCN(C4CCOCC4)C3)C2)cc1.O=C(O)C(F)(F)F.O=C(O)C(F)(F)F (stereo not drawn),–,20.44
COc1ccc(C2Nc3cc(Cl)ccc3C3=NCCN32)cc1OC (stereo not drawn),–,25.02
CC(C)(C)Nc1nc(-c2cccnc2)c(-c2ccnc(NCCO)n2)s1,94.16,–
CS(=O)(=O)NCC1CCCN(C(=O)c2cc3ccccc3o2)C1 (stereo not drawn),1.962,–
